# Test results reported in PubChem BioAssay (EPA / NIEHS).
# Some compounds were tested as several samples or in several runs, with calls that do not always agree. Active and inactive are the calls of the source. The calls were made as follows: active = hit-call score of the fitted dose curve at least 0.9, where 1 is the maximum; inactive = score below 0.9.
# Test: ATG_NF_kB_CIS: Attagene CIS-FACTORIAL HepG2 Assay for human Nuclear Factor Kappa B (NF-kB) (AID 2282991)
# Settings: HepG2 Attagene cis-factorial NF-kB reporter mRNA; actives raise or lower the signal
# Protocol: ATG_CIS is a cell-based, multiplexed-readout assay that uses HepG2, a human liver cell line, with measurements taken at 24 hours after chemical dosing in a 24-well plate.ATG_NF_kB_CIS is one of 52 assay component(s) measured or calculated from the ATG_CIS assay. It is designed to make measurements of mRNA induction, a form of inducible reporter, as detected with fluorescence intensity signals by Reverse transcription polymerase chain reaction (RT-PCR) and Capillary electrophoresis technology.Data from the assay component ATG_NF_kB_CIS was analyzed into 1 assay endpoint. This assay endpoint, ATG_NF_kB_CIS, was analyzed with bidirectional fitting relative to DMSO as the negative control and baseline of activity. Using a type of inducible reporter, measures of mRNA for gain or loss-of-signal activity can be used to understand the reporter gene at the transcription factor-level as they relate to the gene NFKB1. Furthermore, this assay endpoint can be referred to as a primary readout, because this assay has produced multiple assay endpoints where this one serves a reporter gene function. To generalize the intended target to other relatable targets, this assay endpoint is annotated to the dna binding intended target family, where the subfamily is NF-kappa B.
# Human liver HepG2 cells are transiently transfected with multiple reporter transcription units (MRTUs) in 6-well plates using FuGene 6 reagent (Roche; 3 ml FuGene/1 mg DNA). The MRTU constructs are regulated by a cis-regulating element (promoter). […] A major difference between the CIS and TRANS system is that in CIS activities of endogenous TFs are measured, whereas the TRANS assay evaluates changes in activities of exogenous, chimeric NR-Gal4 proteins. […] At the end of 24 hour incubation, total RNA was isolated using TriZol reagent (Invitrogen). The isolated RNA is then reverse-transcribed using oligo(dT) primer and Mo-MLV reverse transcriptase (Invitrogen) with DNAse I (Ambion) treatment for 30 min. The one-tenth of the produced cDNA was amplified by PCR using Taq DNA polymerase (Invitrogen) and two reporter sequence-specific primers. The PCR products were fluorescently labeled by primer extension with 6-arboxyfluorescein (6-FAM) 5'-labeled reporter sequence-specific primer (2 min at 95 C, 20 s at 68 C and 10 min at 72 C) and these products were digested with 5U of HpaI (New England Biolabs) for 2h at 37 C. The fragments were purified using Qiaquick PCR columns (Qiagen), analyzed on an ABI 3130xL genetic analyzer (Applied Biosystems) with peak positions identified by using a set of X-rhodamine (ROX)-labeled MapMarker1000 molecular weight standards (BioVentures). The raw capillary electrophoresis data was processed using Attagraph software (Attagene).
SMILES,AC50,outcome
CCC(C)(C)c1cc(O)c(C(C)(C)CC)cc1O,60.4 µM (active),–
CC(C)CCOC(=O)CC(C)C,–,inactive
CN(C)CCC=C1c2ccccc2CCc2ccccc21,13.4 µM (active),–
CCCCCCCCCCOC(=O)c1ccccc1C(=O)OCCCCCCCC,–,inactive
CC(C)=CC(=O)O,–,inactive
CC(=N[Si](C)(C)C)O[Si](C)(C)C,–,inactive
OC[C@H]1O[C@@H](O[C@H]2[C@H](O)[C@@H](O)[C@H](O)O[C@@H]2CO)[C@H](O)[C@@H](O)[C@H]1O,–,inactive
CCOC(=O)C(=O)OCC,–,inactive
CCCCCCCCOS(=O)(=O)O,–,inactive
CC(C)COC(=O)c1ccccc1,–,inactive
[Cl][Dy]([Cl])[Cl],–,inactive
FC(F)(F)c1ccc(Cl)c(Cl)c1,–,inactive
CC12CCC(C1)C(C)(C)C2O (stereo unspecified),–,inactive
CC(O)CN (stereo unspecified),–,inactive
CN(C)C(=O)Nc1ccccc1,–,inactive
c1ccc(Cc2ccccc2)cc1,–,inactive
CC(O)COCC(C)O (stereo unspecified),–,inactive
CC/C(=C(\c1ccccc1)c1ccc(OCCN(C)C)cc1)c1ccccc1,–,inactive
CC(C)=CCCC(C)=CC(=O)O,–,inactive
O=S1(=O)CC(Cl)(Cl)C(Cl)(Cl)C1,–,inactive

SMILES,AC50,outcome
COc1ccccc1O,–,inactive
CCCCOCCOCCOCCO,–,inactive
CCCCCCCCCCCCOCCOS(=O)(=O)O,–,inactive
CCCCC1CCCCC(=O)O1 (stereo unspecified),–,inactive
CCO[Si](CC)(OCC)OCC,–,inactive
CC(C)(C)C1CCC(O)CC1 (stereo unspecified),–,inactive
CCCCCCOC(C)=O,–,inactive
CC(=O)CCc1ccc(O)cc1,–,inactive
C=C/C(C)=C/C/C=C(\C)CCC=C(C)C,100 µM (active),–
CCC(C)C1CCCCC1=O (stereo unspecified),–,inactive
CCCCCCCCCCCCS,–,inactive
CC1=CC(C)C(C=O)C(C)C1 (stereo unspecified) (tested in a mixture with another compound),–,inactive
OCC=Cc1ccccc1,–,inactive
CCCCCC(=O)O[C@]1(C(C)=O)CC[C@H]2[C@@H]3CCC4=CC(=O)CC[C@]4(C)[C@H]3CC[C@@]21C,–,inactive
CCn1cc(C(=O)O)c(=O)c2ccc(C)nc21,–,inactive
Brc1cc(Br)cc(Br)c1,–,inactive
[Na+],–,inactive
COc1ccc2[nH]cc(CCNC(C)=O)c2c1,–,inactive
CCCCCCOc1ccc(O)cc1,–,inactive
C#C[C@]1(O)CC[C@H]2[C@@H]3CCc4cc(O)ccc4[C@H]3CC[C@@]21C,162 µM (active),inactive
